From article PMC4552634, “A New Set of Chemical Starting Points with Plasmodium falciparum Transmission-Blocking Potential for Antimalarial Drug Discovery” (PLoS ONE, 2015)
The whole screen tested about 13,000 compounds, of which about 3,200 (25%) showed an effect of 50% or more. This is one part of the list.

Each compound was assayed on P. falciparum stage V gametocytes. Conditions: 48 h, 5 µM; inhibitor.
Design: BacTiter-Glo ATP luminescence viability of purified stage V gametocytes in 384-well plates, per cent inhibition versus DMSO

SMILES | % Inhibition [%]
COc1cc2nc(N3CCC(CNC(=O)/C=C/c4cccc(C)c4)CC3)nc(N)c2cc1OC [TCMDC-138156] | -2.985
c1cc(CNCC2CCN(CC3CCCCC3)CC2)cc(-n2ccnc2)c1 [TCMDC-141675] | 21.38
OC(CNC1CCCCCC1)c1ccc(Cl)c(Cl)c1 (stereo not drawn) [TCMDC-141990] | -11.57
NC(=O)COc1c(C2CCN(CCN3CCC(CNC(=O)c4ccc(-c5ccc(C(F)(F)F)cc5)cc4)CC3)CC2)ccc2c1CCCC2 [TCMDC-134308] | 93.17
COc1ccc(CON2C(N)=NC(N)=NC2(C)C)cc1OC [TCMDC-131587] | 8.467
COc1ccc(-n2ccnc2SCC(=O)Nc2cc(C)ccc2C)c(OC)c1 [TCMDC-123824] | -3.768
CC(C)NCc1ccc(-c2cccc(NC(=O)c3cccc(Cl)c3)c2)cc1 [TCMDC-132642] | 18.79
CCCC(CNCc1cccc(I)c1)CNc1cc(=O)c2ccccc2[nH]1 (centres unmarked) [TCMDC-139433] | 23.15
NC1CCCN(Cc2ccc(-c3cccc(-c4nc5ccc(F)cc5[nH]4)c3)cc2)C1 (stereo not drawn) [TCMDC-133840] | 68.96
COc1ccc2nccc(NC(=O)N3CCC(NCCOc4cc(F)cc(F)c4)CC3)c2n1 [TCMDC-140666] | 29.69
COc1ccc2nccc([C@@H](O)CN3CCC(NC(=O)/C=C/c4cccc(C)c4)CC3)c2c1 [TCMDC-141114] | -1.317
CCOC(=O)CNCC(=O)c1ccc(OCc2ccccc2)cc1 [TCMDC-131777] | 33.46
Cc1cccc2nc(-c3ccc(-c4ccc(CN5CCC(CCN6CCCCC6)CC5)cc4)cc3)[nH]c12 [TCMDC-133929] | 114
Cc1cccc2[nH]c(-c3cccc(-c4cccc(NC(=O)NCc5ccccc5)c4)c3)nc12 [TCMDC-133159] | 13.2
CCCCCCCCNCc1c(O)ccc2ccccc12 [TCMDC-137606] | 26.15
CN1CCN(CCCN(Cc2cccc(-c3ccc(CNCc4ccc5c(c4)OCO5)cc3)c2)C(=O)Nc2ccccc2)CC1 [TCMDC-140596] | 57.54
O=C(Nc1ccc(Cl)cc1)NC1CCN(CCCCCNC(=O)C2CC2c2ccc(Cl)c(Cl)c2)CC1 (stereo not drawn) [TCMDC-136251] | -16.96
CCc1cn2c3c(cc(C(=O)N[C@@H](Cc4cc(F)cc(F)c4)[C@H](O)CNC4CCCCC4)cc13)N(C)S(=O)(=O)CC2 [TCMDC-135672] | 90.03
COc1ccc2ncc(C#N)c(CCN3C[C@H](CNCc4ccccc4)[C@H](O)C3)c2n1 [TCMDC-136369] | 48.08
COC(=O)c1ccccc1N1CCN(CCCCNC(=O)c2ccc(NC(=O)c3cc(Cl)cc(Cl)c3)cc2)CC1 [TCMDC-138235] | 7.414
CCCCCCCC1CCN(C[C@H](O)c2ccnc3ccc(OC)cc23)CC1 [TCMDC-139640] | 6.722
c1cc(Cc2ccc(Nc3c4ccccc4nc4ccccc34)cc2)cc(Nc2c3ccccc3nc3ccccc23)c1 [TCMDC-137793] | 84.71

SMILES | % Inhibition [%]
CC(NC(C)c1cccc(Cl)c1)C(=O)Nc1cc(C(F)(F)F)ccc1N1CCOCC1 (stereo not drawn) [TCMDC-125061] | -33.15
CC1(C)N=C(N)N=C(N)N1c1ccccc1 [TCMDC-123984] | -31.19
CCCCOc1ccc(C(=O)C(CCC(CNC(C)(C)C)C(=O)c2ccc(OCCCC)cc2)CNC(C)(C)C)cc1 (centres unmarked) [TCMDC-124120] | 110.6
CN(C)CCOc1ccc(N2CCN(CCCCNC(=O)c3ccc(NC(=O)c4ccc(Cl)cc4)cc3)CC2)cc1 [TCMDC-138289] | 85.59
CCOc1cc2c(cc1OCC)C(c1ccc(O)c(Cl)c1)NCC2 (centres unmarked) [TCMDC-125439] | 10.77
CCCN(CCC)c1nn2c(=O)c(C(=O)N3CCN(Cc4ccccc4)CC3)cnc2s1 [TCMDC-125272] | -5.242
CC(C)C[C@@H](/C=N/N1CCOC1=O)NC(=O)[C@H](CC(C)C)NC(=O)c1ccc(F)cc1 [TCMDC-136186] | -17.2
Oc1ccccc1CN1CCC(CCOC(c2ccccc2)c2ccc(Cl)cc2)CC1 (centres unmarked) [TCMDC-136039] | 23.64
CS(=O)(=O)CCNCc1ccc(-c2ccc3c(Nc4ccc(Cl)cc4F)ccnc3c2)o1 [TCMDC-138445] | 0.4033
O=C(/C=C/c1ccc(Cl)c(Cl)c1)NCCCCCN1CCC(C(=O)Nc2cccc(Cl)c2)CC1 [TCMDC-136120] | -13.38
O=C(Nc1nc2cc(S(=O)(=O)NCc3ccc(Cl)c(Cl)c3)ccc2n1CCCn1ccnc1)c1ccc(Cl)cc1 [TCMDC-141625] | -7.697
Nc1nccc2ccc(-c3ccsc3)cc12 [TCMDC-133431] | 53.31
COc1ccc2nccc([C@@H](O)CN3CCC(NCc4ccc5cccc(O)c5n4)CC3)c2c1 [TCMDC-140715] | -19.01
COc1ccc(-c2nc(NC(=O)CSc3ccc([N+](=O)[O-])cc3)sc2C)cc1 [TCMDC-124323] | 91.56
CC(=O)Nc1nc(C(=O)Nc2ccc(-c3ccc(-c4nc5ccc(F)cc5[nH]4)cc3)cc2)cs1 [TCMDC-136779] | 1.328
Clc1ccc(Nc2nc(Nc3ccc(Cl)c(Cl)c3)nc(Sc3nc4ccccc4[nH]3)n2)cc1Cl [TCMDC-124069] | -24.51
C[C@H](NC(=O)c1c(CN2CCN(C(=O)C(C)(C)C)CC2)c(-c2cccs2)nc2ccccc12)C1CCCCC1 [TCMDC-141723] | -7.5
CC[C@H]1CN2CC[C@@H]1C[C@H]2[C@H](O)c1cc(-c2ccc(F)cc2)nc2ccc(O)cc12 [TCMDC-141378] | 55.28
O=C(/C=C/c1ccc(Cl)c(Cl)c1)N1CCC(CCN2CCC(c3c[nH]c4cnccc34)CC2)CC1 [TCMDC-140136] | 111.3
CC[C@H]1CN2CC[C@@H]1C[C@H]2[C@H](O)c1cc(N2CCC(O)(c3ccc(Cl)cc3)CC2)nc2ccc(OC)cc12 [TCMDC-141439] | 74.49
CC(=O)Nc1ccc(Cl)c(Cl)c1 [TCMDC-125481] | -1.69
COCc1ccc(CN2CCC(C(=O)Nc3ccc(-c4nc5ccccc5[nH]4)cc3)CC2)o1 [TCMDC-124678] | -40.1

SMILES | % Inhibition [%]
CCOc1ccc(C2CCN(CCCCNC(=O)c3ccc(NC(=O)c4ccc(Cl)cc4)cc3)CC2)c(OCC)c1 [TCMDC-138260] | 93.19
Cc1ccccc1C1CCN(C2CCC(NC(=O)c3cc(-c4ccccc4)oc3C)CC2)CC1 (stereo not drawn) [TCMDC-134112] | -36.13
Cc1cccc2[nH]c(-c3ccc(-c4ccc(CNC(C)C)cc4)cc3)nc12 [TCMDC-132744] | -47.89
CC(=O)Nc1ccc(CN2CCC(N(C)c3cc(NC(=O)c4cccs4)ccn3)CC2)cc1 [TCMDC-134971] | -6.674
CC(=O)Nc1cccc(C(=O)Nc2cccc(-c3cccc(-c4nc5ccc(F)cc5[nH]4)c3)c2)c1 [TCMDC-132137] | 91.99
Cc1cc(N[C@@H](CC(C)C)C(=O)NCc2cccc(F)c2)nc(NCC2CCCCC2)n1 [TCMDC-134916] | -56.42
CCN(CCCN1CCCCC1)c1cc(C)nc(Nc2ccc(C)c(C)c2)n1 [TCMDC-132440] | 22.96
COc1ccc(S(=O)(=O)NC2CCN(c3ccc(C(F)(F)F)cc3NC(=O)OCC(C)C)CC2)cc1 [TCMDC-134275] | 14.87
O=C(/C=C/c1ccc(Cl)cc1)NCCCCCN1CCCC(C(=O)Nc2ccc(Cl)cc2)C1 (stereo not drawn) [TCMDC-136117] | 4.842
Cc1[nH]c2ccccc2c1C1CCN(CCCCNC(=O)c2ccc(-c3ccc(C#N)cc3)cc2)CC1 [TCMDC-138808] | 60.39
Cc1nc(-c2cccc(NC(C)C(=O)Nc3cc(C(F)(F)F)ccc3N3CCOCC3)c2)cs1 (stereo not drawn) [TCMDC-125304] | -35
O=C(Nc1ccc(-c2nc3ccccc3[nH]2)cc1)C1CCCN(CC2CC2)C1 (centres unmarked) [TCMDC-124656] | -0.844
CC(C)c1sc(N2CCN(C)CC2)nc1C(=O)NCCc1ccc(Br)cc1 [TCMDC-134294] | 2.102
Cc1c(CNCCCNc2cc(=O)c3ccccc3[nH]2)sc(-c2ccco2)c1Br [TCMDC-141065] | -27.75
Nc1cccc(CNCc2cccc(-c3csc(-c4nc5ccccc5[nH]4)c3)c2)c1 [TCMDC-132925] | -31.54
COc1cc(NC(=O)c2sc(-c3ccc(Cl)cc3)cc2NC(=O)CN2CC[C@@H](O)C2)ccc1OCCN1CCCC1 [TCMDC-135380] | 114.3
O=C(Nc1nc(-c2ccccn2)cs1)c1ccc(S(=O)(=O)N2CCc3ccccc32)cc1 [TCMDC-125432] | 10.03
CCCCCCCN1CC[C@@H](CCCc2ccnc3ccc(OCCCCNC(N)=O)cc23)[C@@H](CC)C1 [TCMDC-139835] | 110.9
c1cc(CN2CCC(CCN3CCCCC3)CC2)cc(-c2csc(-c3nc4ccccc4[nH]3)c2)c1 [TCMDC-133919] | 95.43
CC[C@H](C)CNC(=O)c1ccnc(-c2cccc(CN(C)C3CCN(C)CC3)c2)c1 [TCMDC-134243] | -9.422
FC(F)(F)c1cccc(CCNc2nccc(NCc3ccccc3Cl)n2)c1 [TCMDC-135109] | 78.4
